Most compounds without a hit are left out; they make up all but 3.6% or so of the library.
TROY NFkB inh: blocks TROY-dependent signaling in reporter cells; Q293 LMP1-TROYcd NF-kB luciferase reporter, 4 h; inhibition, % at 10 µM; actives 0.98% (n = 360,000);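 active = compounds whose plate-normalised and pattern-corrected inhibition of the luciferase reporter signal at the single screening dose is 50% or more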
LGR2 antag: inhibitors of bursicon-induced Drosophila LGR2 receptor cAMP signaling | actives 0.35% (n = 380,000) | inhibition, % at 9.99 µM | HEK293 LGR2, CRE-luciferase, bursicon-stimulated, 4 h;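 active = drop in luminescence signal, shown as inhibition above about 50% in the replicate tests, limit read from the data, passing the limit was not always enough; inconclusive = probably only some replicates passing the limit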;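 note: agonist challenge used bursicon conditioned medium at about half maximal strength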
LMP1 NFkB inh: reduces LMP1-driven NF-kappaB luciferase signal; LMP1-induced NF-kappaB luciferase reporter cells, luminescence; inhibition, % at 12.5 µM; actives 0.69% (n = 350,000); in the data active = inhibition above about 41%; inconclusive = no clear call, values can overlap the other calls;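 note: 0% = neutral control wells and 100% = reference inhibitor control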
HSF1 activator: increases HSF-1 driven luciferase reporter signal | actives 1.7% (n = 300,000) | NIH3T3-HGL HSF-1 luciferase reporter, MG132, 8 h; 100% = twice DMSO control signal | activation, % at 9 µM;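 active = mean replicate activation of at least 50% with a set share of replicates each reaching 50%; inconclusive = only one of those two conditions met; inactive = mean below 50% and too few replicates reaching it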;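 note: 0% = median of the neutral control wells and 100% = twice that signal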
HSF1 inhib: HSF1 inhibition; NIH3T3-HGL HSE-luciferase, MG132-induced, luminescence 8 h; active compounds read low; activity change, negative = inhibition, % at 7.5 µM (by protocol); actives 0.77% (n = 300,000); AID 2098;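 active = more than half of replicate wells show activity change below -50%, luminescence cut by over half; inconclusive = some wells, but at most half, below -50%; inactive = no replicate well below -50%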;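 note: luciferase reports HSF-1 transcriptional activity via heat shock element; 0% = median of DMSO wells and -100% = zero luminescence signal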
TWEAK Fn14 block: inhibitors of TWEAK-Fn14 interaction signaling; TWEAK-stimulated Fn14 reporter cells, luciferase luminescence, 8 h; inhibition, % at 10 µM; actives 2% (n = 360,000); AID 1159606; in the data active = inhibition above about 50%
* marks the source's active call; other numbers are inactive results; u = inconclusive; x = no result given.

SMILES | TROY NFkB inh | LGR2 antag | LMP1 NFkB inh | HSF1 activator | HSF1 inhib | TWEAK Fn14 block
CCNc1nc(-c2sc(NC(=O)C(C)(C)C)nc2C)c(-n2cc(-c3ccccc3)nn2)s1 | -1 | -23 | x | x | x | 86*
O=C(CCl)N1CCN2C(=O)c3ccccc3C12c1ccc(Cl)cc1 (stereo unspecified) | -2 | 10 | 5 | 76* | 45 | -3
O=C(N/N=C/c1cccc2ccccc12)c1cc(C2CC2)[nH]n1 | -52 | -27 | 53* | 5 | -1 | -19
O=C(NNc1nc2ccccc2s1)Nc1ccc(Cl)c(Cl)c1 | 82* | 18 | -3 | -16 | -10 | 52*
O=C(c1cccc(F)c1)N1CC2(C1)[C@@H](c1ccccc1)[C@@H](CO)N2C(=O)C1CC1 | x | 10 | x | x | x | x
O=C(O)CCc1nc(-c2cccs2)no1 | -9 | x | 2 | -1 | 1 | 5
CO[C@H]1CC[C@@H]2CCN(C)C(=O)[C@H](C)[C@H](OC)CN(C)C(=O)c3cccc(C#N)c3OC[C@@H]1O2 | x | 2 | x | x | x | x
CCOc1ccc(S(=O)(=O)n2cc(-c3ccc(F)cc3)c(N)n2)cc1 | 17 | -2 | 2 | 14 | 6 | 21
Nc1ccccc1SC(CC(=O)c1ccccc1)c1ccc([N+](=O)[O-])cc1 (stereo unspecified) | -25 | -114 | -11 | x | x | 11
COc1ccc(CNC(=O)c2cccc3c(-c4cccc(C(N)=O)c4)coc23)cc1OC | 63* | 31 | x | x | x | 91*
CCOC(=O)C1=C(C)NC(=O)CC1c1cc2c(cc1Br)OCO2 (stereo unspecified) | x | x | -15 | -21 | -4 | 100*
C[C@@H]1CN([C@@H](C)CO)C(=O)c2cccc(NC(=O)c3ccc(-c4nccs4)cc3)c2O[C@H]1CN(C)Cc1ccccc1 | x | 7 | x | x | x | x
COc1cc(Nc2ncc3c(n2)CCN(C(=O)Nc2ccc(C(C)C)cc2)C3)cc(OC)c1OC | 38 | 16 | x | x | x | 22
CCOC(=O)c1ccc(NC(=O)Cn2ncc(Cl)c(Cl)c2=O)cc1 | 75* | 10 | -28 | -94 | -94* | 99*
CCOc1cc(/C=C2\COc3ccccc3C2=O)ccc1OCC(=O)N(C)C | 2 | 2 | 13 | 12 | -1 | 79*
O=C(C[C@@H]1C=C[C@@H](NC(=O)C2CCC2)[C@@H](CO)O1)NCC1CC1 | x | 1 | x | x | x | x
COc1ccc2[nH]cc(CCNC(=O)c3ccco3)c2c1 | -16 | 0 | -9 | x | x | -7
Cc1ccc(S(=O)(=O)c2c(N)n(-c3ccccc3)c3nc4ccccc4nc23)cc1 | 4 | 0 | -6 | 66* | 20 | 6
O=C(Nc1ccc(F)cc1)N[C@H]1CC[C@@H](CCn2cc(C3(O)CCCC3)nn2)O[C@@H]1CO | x | -13 | x | x | x | x
O=C(Nc1ccccc1Cl)c1ccccc1 | -38 | -29 | -12 | 13 | -6 | -23
O=C(Nc1ccc2c(c1)nc1n2CCOC1)c1ccco1 | -12 | x | -8 | 20 | 2 | 10
O=C(COC(=O)c1cccnc1Cl)c1ccc2c(c1)OCCO2 | 6 | -22 | 9 | 19 | 5 | -14
CC(=O)N1CCn2c3ccc(C)cc3c3cccc1c32 | -75 | x | -20 | 65* | 36 | -21
CC(=O)c1c(C)[nH]c(C(=O)COC(=O)CCCOc2ccccc2)c1C | -13 | 3 | -3 | 0 | -7 | 11
COc1ccc(C(C#N)=C2C=CC(=NO)C=C2)cc1 | 24 | -10 | -18 | 168* | 118 | 40
SMILES | TROY NFkB inh | LGR2 antag | LMP1 NFkB inh | HSF1 activator | HSF1 inhib | TWEAK Fn14 block
C=CCNC(=S)NNC(=O)c1cccn(Cc2ccc(Cl)c(Cl)c2)c1=O | 2 | x | -4 | 81* | 23 | 3
Cc1ccc(C)n1-n1c(C)nc2sc(-c3ccccc3)cc2c1=O | 5 | x | 9 | 6 | 23 | 69*
Cc1c(O)ccc(/C=N/Nc2ncccc2[N+](=O)[O-])c1O | 32 | -37 | -15 | 55* | 36 | 32
Cc1ccc(S(=O)(=O)N[C@H](C(=O)OCC(=O)NC(=O)Nc2ccc3c(c2)OCCO3)C(C)C)cc1 | 10 | -2 | -1 | -16 | 0 | 19
O=c1cc(-c2ccco2)oc2c1ccc1ccccc12 | -47 | x | -3 | 5 | 7 | -26
O=C(Nc1ccc2c(c1)OCO2)c1cc(-c2ccccc2Cl)on1 | -70 | -63 | -32 | 57* | 14 | -26
CO[C@@H]1CN(C)C(=O)c2cc(NC(=O)C3CCOCC3)ccc2OC[C@@H](C)N(C(=O)C2CCOCC2)C[C@H]1C | x | -15 | x | x | x | x
Cc1ccc(C(=O)C[n+]2ccccc2)cc1 | -14 | -8 | 68* | 6 | -2 | 11
CCc1ccccc1NC(=O)c1ccc(NS(C)(=O)=O)cc1 | -9 | 27 | -6 | -64 | -56* | 5
Cc1ccc(C(=O)C[n+]2cccc3ccccc32)cc1 | 50* | x | 4 | 6 | -4 | 32
CC(C)(CNC(=O)/C=C/c1ccc(F)cc1)CNC(=O)/C=C/c1ccc(F)cc1 | -51 | -33 | -20 | 76* | 61 | 1
CC=Cc1ccc2n(c1=O)C[C@@H]1[C@@H](CO)[C@H](C(=O)NCC3CC3)N(Cc3ccccn3)[C@H]21 (mixture of isomers) | x | -6 | x | x | x | x
CCCC(=O)Nc1ccc2c(c1)C(=O)N(C)C[C@H](OC)[C@@H](C)CN(CC1CCCC1)[C@H](C)CO2 | x | 3 | x | x | x | x
C[C@@H]1CN([C@H](C)CO)C(=O)c2c(c3ccccc3n2C)-c2ccccc2CO[C@@H]1CN(C)C(=O)Cc1ccccc1 | x | 21 | x | x | x | x
CSc1ccc(-c2nc(CSCC(=O)NC3CC3)c(C)o2)cc1 | -24 | -5 | -3 | -39 | -21 | 0
O=C(CN1C(=O)/C(=C\c2cccc(Cl)c2)Sc2ccccc21)NCCCN1CCOCC1 | -16 | -16 | 3 | 90* | 50 | -20
Cc1ccc(-c2nc3ccccc3s2)cc1NC(=S)NC(=O)/C=C/c1ccco1 | -6 | 23 | -21 | 65* | 46 | -24
Nc1nnc(CC(=O)N/N=C/c2ccc(-c3ccc(F)cc3)o2)s1 | -15 | 8 | x | 8 | 7 | 4
CN1OC[C@@H]2CN(C(=O)C(C)(C)C)[C@H](c3cccc(Br)c3)C[C@@H]21 | 64* | -4 | -4 | x | x | 61*
CC(=O)Nc1cccc(Oc2ccc3c(c2)C(=O)N(CCC(=O)O)C3=O)c1 | x | x | -4 | 7 | 5 | 88*
CO[C@H]1CN(C)C(=O)c2cc(NC(=O)C3CC3)ccc2OC[C@H](C)N(Cc2cccc(F)c2)C[C@H]1C | x | -2 | x | x | x | x
CC(=O)c1sc(NCc2ccc(C)cc2)nc1C | -18 | -28 | -21 | 65* | 49 | -16

From PubChem BioAssay
